Compounds without any hit were thinned out: in the full panel of roughly 79,000, 15% have a hit. The source made the active and inactive calls. Rule as the data show it: active = growth inhibition above about 70%; inactive = the rest.
How the values were obtained:
[1] = NCI Yeast Anticancer Drug Screen. Data for the rad52 strain (AID 147);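 also: 0% = growth of vehicle-treated control cultures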; details: S. cerevisiae rad52 mutant growth inhibition, active compounds read high
Summary of the method: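 DNA repair-defective yeast; compound exposure; growth scored against vehicle controls.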

[2] = NCI Yeast Anticancer Drug Screen. Data for the wt1 strain (AID 149);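 also: 0% = growth of vehicle-treated wt1 cultures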; details: S. cerevisiae wt1 strain (SPY 50644) growth inhibition, active compounds read high
Summary of the method: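 Each compound is tested on wt1 yeast and the loss of growth versus vehicle gives the inhibition value.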

[3] = NCI Yeast Anticancer Drug Screen. Data for the rad50EPP+ strain (AID 151);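 also: 0% = growth of vehicle-treated control cultures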; details: S. cerevisiae rad50 mutant strain, active compounds read high
Summary of the method: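 rad50EPP+ yeast treated with test compounds. Readout: growth vs vehicle control.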

[4] = NCI Yeast Anticancer Drug Screen. Data for the mgt1 strain (AID 153); details: S. cerevisiae mgt1 mutant growth inhibition, active compounds read high
Summary of the method: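 Growth inhibition relative to vehicle controls was scored for the mgt1 yeast strain after compound exposure.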

[5] = NCI Yeast Anticancer Drug Screen. Data for the rad50 strain (AID 155);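 also: 0% = growth of vehicle-only cultures of the same strain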; details: S. cerevisiae rad50 strain growth inhibition, active compounds read high
Summary of the method: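 Vehicle-treated cultures provide the reference for the growth inhibition reported for compound-exposed, repair-deficient yeast.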

[6] = NCI Yeast Anticancer Drug Screen. Data for the mec2-1 strain (AID 157); details: S. cerevisiae mec2-1 strain, active compounds read high
Summary of the method: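 Growth inhibition is read against vehicle-treated controls after compound exposure of the mec2-1 yeast strain, which is defective in DNA damage repair or cell cycle control.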

[7] = NCI Yeast Anticancer Drug Screen. Data for the rad14 strain (AID 159);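 also: 0% = growth of vehicle-treated control cultures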; details: S. cerevisiae rad14 strain growth inhibition, active compounds read high
Summary of the method: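 Inhibition of growth is reported for a repair-deficient yeast mutant following compound treatment, calculated relative to cultures that received vehicle.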

[8] = NCI Yeast Anticancer Drug Screen. Data for the sgs1 mgt1 strain (AID 161);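 also: 0% = growth of cultures given vehicle only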; details: S. cerevisiae sgs1 mgt1 strain, active compounds read high
Summary of the method: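 Growth of a repair-deficient yeast mutant was monitored after compound treatment and expressed as inhibition relative to vehicle-treated cultures.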

[9] = NCI Yeast Anticancer Drug Screen. Data for the CLN2oe strain (AID 163);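 also: 0% = growth of vehicle-only control cultures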; details: S. cerevisiae CLN2oe strain, active compounds read high
Summary of the method: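 Compound-treated yeast; growth vs vehicle ctrl = % inhibition. Genetically altered strain (cell-cycle control).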

[10] = NCI Yeast Anticancer Drug Screen. Data for the cln2 rad14 strain (AID 165);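 also: 0% = growth equal to vehicle treated cultures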; details: S. cerevisiae cln2 rad14 strain, active compounds read high
Summary of the method: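 Growth inhibition, relative to vehicle-treated controls, is the read-out. The test organism is a yeast strain with defined genetic alterations, cln2 rad14.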

[11] = NCI Yeast Anticancer Drug Screen. Data for the bub3 strain (AID 167); details: S. cerevisiae bub3 mutant strain, active compounds read high
Summary of the method: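 Mutant yeast screening strain plus compound; vehicle-treated cultures serve as the 0% inhibition reference.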

[12] = NCI Yeast Anticancer Drug Screen. Data for the wt2 strain (AID 169); details: S. cerevisiae wt2 strain growth inhibition, active compounds read high
Summary of the method: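 Compound exposure of yeast; growth compared with vehicle controls; inhibition reported.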

[13] = NCI Yeast Anticancer Drug Screen. Data for the mlh1 strain (AID 171);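 also: 0% = growth of vehicle-treated control cultures of the same strain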; details: S. cerevisiae mlh1 strain growth inhibition, active compounds read high
Summary of the method: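 Compounds are applied to a genetically altered yeast strain, and its growth is compared with that of vehicle-treated cultures to give percent inhibition.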

[14] = NCI Yeast Anticancer Drug Screen. Data for the sgs1 strain (AID 173);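 also: 0% = growth of vehicle-only control cultures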; details: S. cerevisiae sgs1 mutant, active compounds read high
Summary of the method: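 Compounds applied to genetically altered yeast; growth compared with vehicle-treated cultures to give % inhibition.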

[15] = NCI Yeast Anticancer Drug Screen. Data for the mlh1 rad18 strain (AID 175); details: S. cerevisiae mlh1 rad18 strain growth inhibition, active compounds read high
Summary of the method: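 Cells of a genetically altered yeast strain, deficient in DNA damage repair, were treated with compound. Their growth was then compared with that of vehicle-treated cultures to give inhibition.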

[16] = NCI Yeast Anticancer Drug Screen. Data for the rad18 strain (AID 177); details: S. cerevisiae rad18 mutant growth inhibition, active compounds read high
Summary of the method: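 Compounds are applied to a repair-deficient yeast strain, and growth is compared with that of vehicle-treated cultures to give percent inhibition.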

[17] = at 5.0 µM (retest, dose inferred, filed as 0.5)
[18] = at 50.0 µM (retest, dose inferred, filed as 5.0)

Measured: growth inhibition

C(=C\c1ccccc1)/COc1ccccc1C(N1CCOCC1)n1nc2ccccc2n1 (stereo unspecified)
inactive: [1]; at 1.2 µM 3% | [1]; at 3.7 µM 3% | [1]; at 11.0 µM 13% | [2]; at 1.2 µM 32% | [2]; at 3.7 µM 36% | [2]; at 11.0 µM 33% | [3]; at 1.2 µM -5% | [3]; at 3.7 µM 1% | [3]; at 11.0 µM 25% | [3]; at 33.0 µM 64% | [4]; at 1.2 µM 8% | [4]; at 3.7 µM 9% | [4]; at 11.0 µM 20% | [5]; at 1.2 µM -6% | [5]; at 3.7 µM -21% | [5]; [17] -9% | [5]; at 11.0 µM 8% | [6]; at 1.2 µM -19% | [6]; at 3.7 µM -13% | [6]; [17] 3% | [6]; at 11.0 µM -1% | [7]; at 1.2 µM -4% | [7]; at 3.7 µM 0% | [7]; at 11.0 µM 35% | [8]; [17] -1% | [9]; at 1.2 µM 0% | [9]; at 3.7 µM -9% | [9]; at 11.0 µM -10% | [9]; at 33.0 µM 11% | [10]; [17] 11% | [11]; at 1.2 µM 1% | [11]; at 3.7 µM -14% | [11]; [17] 3% | [11]; at 11.0 µM -4% | [12]; at 1.2 µM -4% | [12]; at 3.7 µM 1% | [12]; at 11.0 µM 25% | [13]; at 1.2 µM -2% | [13]; at 3.7 µM -2% | [13]; at 11.0 µM 37% | [14]; at 1.2 µM 23% | [14]; at 3.7 µM 22% | [14]; at 11.0 µM 54% | [15]; [17] 16% | [16]; at 1.2 µM -2% | [16]; at 3.7 µM -7% | [16]; at 11.0 µM 6%
active: [1]; at 33.0 µM 85% | [1]; at 100.0 µM 97% | [2]; at 33.0 µM 88% | [2]; at 100.0 µM 98% | [3]; at 100.0 µM 95% | [4]; at 33.0 µM 91% | [4]; at 100.0 µM 98% | [5]; at 33.0 µM 96% | [5]; [18] 98% | [5]; at 50.0 µM 98.1% | [5]; at 100.0 µM 97% | [6]; at 33.0 µM 86% | [6]; [18] 95% | [6]; at 50.0 µM 98.8% | [6]; at 100.0 µM 98% | [7]; at 33.0 µM 97% | [7]; at 100.0 µM 98% | [8]; [18] 97% | [8]; at 50.0 µM 97.9% | [9]; at 100.0 µM 93% | [10]; [18] 81% | [10]; at 50.0 µM 91.2% | [11]; at 33.0 µM 86% | [11]; [18] 98% | [11]; at 50.0 µM 98.3% | [11]; at 100.0 µM 97% | [12]; at 33.0 µM 95% | [12]; at 100.0 µM 99% | [13]; at 33.0 µM 93% | [13]; at 100.0 µM 97% | [14]; at 33.0 µM 96% | [14]; at 100.0 µM 99% | [15]; [18] 99% | [15]; at 50.0 µM 99% | [16]; at 33.0 µM 86% | [16]; at 100.0 µM 98%

c1ccc2c(c1)NC(NC1Nc3ccccc3N1)N2
active: [11]; [18] 70% | [15]; [18] 81%
inactive: [1]; at 1.2 µM 0% | [1]; at 3.7 µM 4% | [1]; at 11.0 µM 6% | [1]; at 33.0 µM 19% | [1]; at 100.0 µM 31% | [2]; at 1.2 µM 0% | [2]; at 3.7 µM 5% | [2]; at 11.0 µM 4% | [2]; at 33.0 µM 9% | [2]; at 100.0 µM 19% | [3]; at 1.2 µM 9% | [3]; at 3.7 µM 23% | [3]; at 11.0 µM 34% | [3]; at 33.0 µM 38% | [3]; at 100.0 µM 48% | [4]; at 1.2 µM -4% | [4]; at 3.7 µM -7% | [4]; at 11.0 µM -4% | [4]; at 33.0 µM 0% | [4]; at 100.0 µM 10% | [5]; at 1.2 µM 1% | [5]; at 3.7 µM 5% | [5]; [17] 9% | [5]; at 11.0 µM 8% | [5]; at 33.0 µM 23% | [5]; [18] 67% | [5]; at 50.0 µM 41.5% | [5]; at 100.0 µM 40% | [6]; at 1.2 µM 5% | [6]; at 3.7 µM 7% | [6]; [17] -3% | [6]; at 11.0 µM 10% | [6]; at 33.0 µM 16% | [6]; [18] 16% | [6]; at 50.0 µM 9.05% | [6]; at 100.0 µM 20% | [7]; at 1.2 µM -4% | [7]; at 3.7 µM -1% | [7]; at 11.0 µM 3% | [7]; at 33.0 µM 12% | [7]; at 100.0 µM 26% | [8]; [17] -4% | [8]; [18] 66% | [8]; at 50.0 µM 15.7% | [9]; at 1.2 µM -6% | [9]; at 3.7 µM -17% | [9]; at 11.0 µM -9% | [9]; at 33.0 µM -7% | [9]; at 100.0 µM 8% | [10]; [17] 13% | [10]; [18] 32% | [10]; at 50.0 µM -21.1% | [11]; at 1.2 µM -2% | [11]; at 3.7 µM -4% | [11]; [17] 19% | [11]; at 11.0 µM -2% | [11]; at 33.0 µM -2% | [11]; at 50.0 µM 10.8% | [11]; at 100.0 µM -10% | [12]; at 1.2 µM 0% | [12]; at 3.7 µM 0% | [12]; at 11.0 µM 0% | [12]; at 33.0 µM 8% | [12]; at 100.0 µM 19% | [13]; at 1.2 µM 3% | [13]; at 3.7 µM 1% | [13]; at 11.0 µM 4% | [13]; at 33.0 µM 10% | [13]; at 100.0 µM 14% | [14]; at 1.2 µM 0% | [14]; at 3.7 µM 3% | [14]; at 11.0 µM 9% | [14]; at 33.0 µM 12% | [14]; at 100.0 µM 16% | [15]; [17] 25% | [15]; at 50.0 µM 27.6% | [16]; at 1.2 µM 3% | [16]; at 3.7 µM 10% | [16]; at 11.0 µM 29% | [16]; at 33.0 µM 49% | [16]; at 100.0 µM 64%

Source: PubChem BioAssay (NCI)
